These results are taken from PubChem BioAssay.

Calls of active or inactive are those of the source.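 Rule for the calls, unless noted: active = compound raises GLP1 secretion from the human gut endocrine cells, with no numeric limit stated; inactive = the rest.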

The nature of assay [1]: Wnt pathway potentiators raising nuclear beta-catenin – imaging, WNT3A-conditioned medium, mouse C2C12, NPC library, primary screen (AID 1117326; in the data active = nuclear beta-catenin stimulation mostly above about 4.2%, no sharp cut-off; inactive = mostly below about 10%; note: reference of the scale not given here). To be noted: stronger effect = higher value.
Assay [2] can be described thus: stimulators of insulin release from INS-1E, primary screen, cell-based, 5 mM glucose, NPC library (AID 1117329;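 active = compound raises insulin release from rat beta cells at 5 mM glucose, no numeric limit stated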; note: reference of the scale not given here). To be noted: rat INS-1E insulin secretion, at 10 µM, stronger effect = higher value.
Assay [3] in a line: growth inhibition of GSK3B-pretreated HCT116 cells – cell-based, CellTiter-Glo, 0.2 to 20 µM (AID 1117336;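 active = compounds lowering colon cancer cell viability after pretreatment blocking the GSK3B kinase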). Particulars: HCT116 viability after GSK3B inhibitor, at 20 µM, stronger effect = higher value. In general terms: ATP-based viability assays read luminescence as a measure of living cells.
Assay [4] in a line: inhibition of endothelial tube formation, primary screen, imaging, VEGF stimulated, CD31 staining, tube area, NPC library (AID 1117340;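 active = compound that reduces growth-factor-driven endothelial tube area in a mixed cell culture, no cutoff stated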). To be noted: VEGF-stimulated ADSC/ECFC co-culture, at 10 µM, stronger effect = higher value.
The nature of assay [5]: GLP1 release stimulators, primary, NCI-H716, NPC library (AID 1117341). Note: reference of the scale not given here. Particulars: NCI-H716 cells, at 10 µM, stronger effect = higher value.
A short description of assay [6]: HCT116 colon cancer cell growth inhibition, primary screen, CellTiter-Glo luminescence, NPC library (AID 1117342;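 active = compounds that lower survival of HCT116 colon cancer cells in the luminescence readout, no numeric limit stated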). Particulars: at 20 µM (top of the series).
Assay [7] in a line: reduced SW480 viability measured with CellTiter-Glo, NPC library, primary (AID 1117343;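 active = compounds that lower viability of the colon cancer cells in the luminescence readout, with no numeric limit stated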). Particulars: CellTiter-Glo luminescence; at 20 µM (top of the series).
A short description of assay [8]: NPC library primary testing for decreased DLD-1 cell viability via CellTiter-Glo (AID 1117346;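 active = compounds that lower survival of DLD-1 colon cancer cells in the luminescence readout, no cutoff given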). To be noted: DLD-1 viability, CellTiter-Glo luminescence; at 20 µM (top of the series).

For `CCN(CC)CCOC(=O)C(C)(c1ccccc1)c1ccccc1`, the nuclear beta-catenin stimulation in assay [1] (at 10 µM) is 1.1% (inactive); in assay [1] (stimulation, at 2 µM) it was 0.8%. In assay [2], the insulin secretion stimulation is 27.8% (active). The viability decrease in assay [3] is 36.8% (inactive). Further, the tube area decrease in assay [4] was 0.6% (inactive). Also, in assay [5], the GLP1 secretion stimulation is 8.1% (inactive). Further, in assay [6], the inhibition of viability was 49.8% (inactive). Besides, the viability decrease (inhibition) in assay [7] is 22.2% (inactive); in assay [8], 17.9% (inactive).

Regarding `Cc1ccc2c(c1)C1CN(C)CCC1N2` (stereo not drawn), the nuclear beta-catenin stimulation in assay [1] (at 10 µM) was -0.3% (inactive); in assay [1] (stimulation, at 2 µM), 0.7%. In assay [2], the insulin secretion stimulation was -0.9% (inactive). In addition, the viability decrease in assay [3] was 1.05% (inactive). Further, the tube area decrease in assay [4] was -17.5% (inactive). Also, the GLP1 secretion stimulation in assay [5] was 6.1% (inactive). Also, in assay [6], the inhibition of viability was 5.2% (inactive). Moreover, the viability decrease (inhibition) in assay [7] was 22.4% (inactive); in assay [8] it was 0.7% (inactive).

As to `O=C(O)c1ccc(=O)[nH]c1`, the nuclear beta-catenin stimulation was 0.4% (inactive) in assay [1] (at 10 µM) and 0.8% in assay [1] (stimulation, at 2 µM). Moreover, the insulin secretion stimulation in assay [2] was 2.6% (inactive). Also, the viability decrease in assay [3] was 3.2% (inactive). Moreover, in assay [4], the tube area decrease is -2.4% (inactive). Besides, the GLP1 secretion stimulation in assay [5] is -0.3% (inactive). Also, in assay [6], the inhibition of viability was 7.7% (inactive). Further, the viability decrease (inhibition) is -13.1% (inactive) in assay [7] and -3.9% (inactive) in assay [8].

In the case of `C1CN(P2(N3CC3)=NP(N3CC3)(N3CC3)=NP(N3CC3)(N3CC3)=N2)CCO1` (stereo not drawn), the nuclear beta-catenin stimulation in assay [1] (at 10 µM) is -0.2% (inactive); in assay [1] (stimulation, at 2 µM), 0.7%. For the same molecule, the insulin secretion stimulation in assay [2] was 2.5% (inactive). For the same molecule, in assay [3], the viability decrease is 8.1% (inactive). Besides, the tube area decrease in assay [4] was 86.7% (active). In addition, the GLP1 secretion stimulation in assay [5] was -5.1% (inactive). Also, the inhibition of viability in assay [6] is 30.4% (inactive). Further, the viability decrease (inhibition) is 17.7% (active) in assay [7] and 5.5% (inactive) in assay [8].

As to `CCN(CC)N(O)N=O`, the nuclear beta-catenin stimulation was -1.2% (inactive) in assay [1] (at 10 µM) and 0.7% in assay [1] (stimulation, at 2 µM). In addition, the insulin secretion stimulation in assay [2] was -0.3% (inactive). Besides, the viability decrease in assay [3] was 2.3% (inactive). Further, the tube area decrease in assay [4] is -3.9% (inactive). For the same molecule, the GLP1 secretion stimulation in assay [5] was -1.7% (inactive). In addition, the inhibition of viability in assay [6] is -0.1% (inactive). In addition, the viability decrease (inhibition) is -1.2% (inactive) in assay [7] and -7.7% (inactive) in assay [8].

In the case of `ClCCN1CCCC1`, the nuclear beta-catenin stimulation in assay [1] (at 10 µM) was 0.7% (inactive); in assay [1] (stimulation, at 2 µM), -0.2%. Further, the insulin secretion stimulation in assay [2] was 4% (inactive). For the same molecule, in assay [3], the viability decrease was 5.1% (inactive). Besides, the tube area decrease in assay [4] is 9.9% (inactive). For the same molecule, the GLP1 secretion stimulation in assay [5] was -2.4% (inactive). For the same molecule, the inhibition of viability in assay [6] is -8.3% (inactive). In addition, the results for the viability decrease (inhibition) in assay [7] and in assay [8] were 8.7% (inactive) and 8.5% (inactive), respectively.

Regarding `CC(Cc1ccc2c(c1)OCO2)NCC(O)c1ccc(O)c(O)c1` (stereo not drawn), the nuclear beta-catenin stimulation in assay [1] (at 10 µM) was 2.6% (inactive); in assay [1] (stimulation, at 2 µM), -0.2%. Also, the insulin secretion stimulation in assay [2] is 2.9% (inactive). Also, in assay [3], the viability decrease was 38.3% (inactive). Further, the tube area decrease in assay [4] was 21.3% (inactive). Besides, the GLP1 secretion stimulation in assay [5] is -2% (inactive). For the same molecule, the inhibition of viability in assay [6] was 25.8% (inactive). For the same molecule, the viability decrease (inhibition) is 40.4% (inactive) in assay [7] and 14.6% (inactive) in assay [8].
